“And” between values parts separate entries of the source, which are not always exact repeats. Equal entries are not always repeated. About 2,000 (36%) of roughly 5,500 compounds were called active. Inconclusive results (about 18%) are left out. No stated cut-off is given here; in the data, active means normalized growth mostly below about 0.91 (no sharp cut-off); inconclusive means no clear call, values can overlap the other calls; inactive means mostly above about 0.92. The list shows a part of the results.
Assay: chemical genetic growth profiling, strain panel (AID 1159580);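 further: tested at 20 µM; growth read once vehicle control cultures reached saturation at 30 °C; 1 = growth at the plate median or of vehicle wells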
Details: S. cerevisiae deletion strains, growth OD

Measured: normalized growth

Cc1c(C(N)=O)cc([N+](=O)[O-])cc1[N+](=O)[O-]
inactive: locus YAL021C, strain ccr4, stronger effect = lower value 0.995 | locus YAL026C, strain drs2, stronger effect = lower value 1.04 | locus YAL030W, strain snc1, stronger effect = lower value 1.01 | locus YBL061C, strain skt5, stronger effect = lower value 1.02 | locus YBR009C, strain hhf1, stronger effect = lower value 1.08 | locus YBR021W, strain FUR4, stronger effect = lower value 0.969 | locus YBR023C, strain chs3, stronger effect = lower value 1.03 | locus YBR171W, strain sec66, stronger effect = lower value 1.01 | locus YBR229C, strain ROT2, stronger effect = lower value 0.986 | locus YBR231C, strain swc5, stronger effect = lower value 0.996 | locus YBR279W, strain paf1, stronger effect = lower value 1.02 | locus YCL011C, strain gbp2, stronger effect = lower value 1.03 | locus YCL016C, strain dcc1, stronger effect = lower value 1.04 | locus YCL029C, strain bik1, stronger effect = lower value 0.977 | locus YCL061C, strain MRC1, stronger effect = lower value 1.03 | locus YCL069W, strain vba3, stronger effect = lower value 1.02 | locus YCR088W, strain abp1, stronger effect = lower value 1.01 | locus YDL005C, strain med2, stronger effect = lower value 1.02 | locus YDL035C, strain GPR1, stronger effect = lower value 0.994 | locus YDL040C, strain nat1, stronger effect = lower value 1.02 | locus YDL074C, strain BRE1, stronger effect = lower value 1.01 | locus YDL101C, strain DUN1, stronger effect = lower value 0.99 | locus YDL134C, strain PPH21, stronger effect = lower value 0.97 | locus YDL185W, strain tfp1, stronger effect = lower value 0.967 | locus YDL192W, strain arf1, stronger effect = lower value 0.966 | locus YDR001C, strain nth1, stronger effect = lower value 1.01 | locus YDR069C, strain doa4, stronger effect = lower value 0.997 | locus YDR101C, strain arx1, stronger effect = lower value 1 | locus YDR137W, strain rgp1, stronger effect = lower value 1.04 | locus YDR150W, strain NUM1, stronger effect = lower value 0.99 | locus YDR159W, strain sac3, stronger effect = lower value 0.991 | locus YDR162C, strain NBP2, stronger effect = lower value 0.994 | locus YDR195W, strain ref2 1.02 | locus YDR297W, strain sur2, stronger effect = lower value 1.01 | locus YDR318W, strain mcm21, stronger effect = lower value 0.983 | locus YDR334W, strain swr1, stronger effect = lower value 1.02 | locus YDR335W, strain msn5, stronger effect = lower value 1.03 | locus YDR388W, stronger effect = lower value 0.982 | locus YDR392W, strain spt3, stronger effect = lower value 1 | locus YDR502C, strain sam2, stronger effect = lower value 1 | locus YEL003W, strain gim4, stronger effect = lower value 1.03 | locus YEL037C, strain rad23, stronger effect = lower value 1.02 | locus YEL061C, strain CIN8 (second series), stronger effect = lower value 1.02 | locus YEL061C, strain CIN8, stronger effect = lower value 0.99 | locus YER015W, strain faa2, stronger effect = lower value 1.01 | locus YER016W, strain bim1, stronger effect = lower value 1.01 | locus YER110C, stronger effect = lower value 0.965 | locus YER111C, strain swi4, stronger effect = lower value 1.02 | locus YER155C, strain BEM2 (second series), stronger effect = lower value 0.978 | locus YER155C, strain BEM2, stronger effect = lower value 0.987 | locus YER167W, strain BCK2, stronger effect = lower value 0.99 | locus YFR010W, strain ubp6, stronger effect = lower value 1.03 | locus YGL078C, strain dbp3, stronger effect = lower value 0.98 | locus YGL086W, strain mad1, stronger effect = lower value 0.994 | locus YGL167C, strain pmr1, stronger effect = lower value 1.03 | locus YGL173C, strain kem1, stronger effect = lower value 1.01 | locus YGL227W, strain vid30, stronger effect = lower value 1.01 | locus YGL240W, strain doc1, stronger effect = lower value 1 | locus YGL248W, strain PDE1, stronger effect = lower value 1 | locus YGL253W, strain hxk2, stronger effect = lower value 1.02 | locus YGR078C, strain PAC10, stronger effect = lower value 1 | locus YGR135W, strain pre9, stronger effect = lower value 0.977 | locus YGR252W, strain gcn5, stronger effect = lower value 0.945 | locus YHR013C, strain ard1, stronger effect = lower value 1.07 | locus YHR027C, strain rpn1, stronger effect = lower value 1.02 | locus YHR030C, strain SLT2, stronger effect = lower value 0.98 and 1.04 | locus YHR079C, strain IRE1 (second series), stronger effect = lower value 0.984 | locus YHR079C, strain IRE1, stronger effect = lower value 1.04 | locus YHR094C, strain hxt1, stronger effect = lower value 0.977 | locus YHR129C, strain ARP1, stronger effect = lower value 0.993 | locus YHR142W, strain chs7, stronger effect = lower value 1.02 | locus YHR200W, strain rpn10, stronger effect = lower value 0.98 | locus YIL066C, strain RNR3, stronger effect = lower value 0.988 | locus YIL073C, strain SPO22, stronger effect = lower value 0.95 | locus YIL125W, strain kgd1, stronger effect = lower value 0.99 | locus YIR030C, strain dcg1, stronger effect = lower value 0.984 | locus YJL092W, strain hpr5, stronger effect = lower value 1.02 | locus YJL095W, strain BCK1 (second series), stronger effect = lower value 1.04 | locus YJL095W, strain BCK1, stronger effect = lower value 1.02 and 1.05 | locus YJL115W, strain asf1, stronger effect = lower value 1.03 | locus YJL129C, strain trk1, stronger effect = lower value 1.05 | locus YJL134W, strain LCB3, stronger effect = lower value 0.991 | locus YJL154C, strain vps35, stronger effect = lower value 1.01 | locus YJL164C, strain tpk1, stronger effect = lower value 1.06 | locus YJL166W, strain qcr8, stronger effect = lower value 1.02 | locus YJL168C, strain set2, stronger effect = lower value 0.979 | locus YJL187C, strain SWE1 (second series), stronger effect = lower value 0.999 | locus YJL187C, strain SWE1, stronger effect = lower value 1.01 | locus YJR043C, strain POL32, stronger effect = lower value 1.02

Source: PubChem BioAssay AID1159580 (chemical genetic matrix, 2015)
